# Laboratory results as given in PubChem BioAssay (NCI).
# About 79,000 compounds went through this panel and 15% of them were active in at least one assay; those are over-represented in the sample as a whole. Values without a mark were called inactive. The source made the active and inactive calls. Rule as the data show it: active = growth inhibition above about 70%; inactive = the rest.
# Experiment: NCI Yeast Anticancer Drug Screen. Data for the bub3 strain (AID 167)
# Details: S. cerevisiae bub3 mutant strain, at 50.0 µM, active compounds read high
# Method in brief: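 Steps: expose the mutant yeast strain to compound; grow alongside vehicle-treated cultures; measure growth; express inhibition against the vehicle cultures.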
row,Compound,growth inhibition
1,O=C(O)C1C(C2c3ccc(O)cc3Oc3cc(O)ccc32)C2(Cl)C(Cl)=C(Cl)C1(Cl)C2(Cl)Cl (stereo not given),81.6% (active)
2,C1=CC2=CC=CC3c4nc5ccc6ccccc6c5nc4C(=C1)C23 (stereo not given),-2.55%
3,O=C1c2c(c3c4ccccc4[nH]c3c3[nH]c4ccccc4c23)C(=O)N1Cc1ccccc1,-5.45%
4,CC(C)(CC1(C)NC(=O)NC1=O)OCc1ccccc1 (stereo not given),-45.8%
5,NC(=O)N/N=C/c1cccc([N+](=O)[O-])c1,25.6%
6,O=C(CN=C(CN(c1ccccc1)c1ccccc1)Oc1c(Cl)cc(Cl)cc1Cl)N1c2ccccc2Sc2ccccc21,-14.7%
7,N#C/C(=C\N1CC(=O)NC1=S)c1nc2ccccc2s1,24.9%
8,CC1=C(c2cc(C(=O)Nc3cc(C)ccc3C)nc(N)n2)Sc2ccccc2N1,-13.1%
9,CC(=O)OC/C=C(C)/C=C/C=C(C)/C=C/C1=C(C)CCCC1(C)C,12.5%
10,CCN(C(=S)Nc1cccc2ccccc12)c1ccccc1,-3.65%
11,Cc1ccc(C)c2c1CCc1cc3ccccc3nc1-2,30.2%
12,CN=Cc1c(O)ccc2ccccc12.[Cu+2],-32.9%
13,Cc1[nH]c(C)c2ccc(=O)ccc12,-2%
14,O=C1C2C(Cl)C(Cl)C(Cl)C(Cl)C2C(=O)N1NC1CCC([N+](=O)[O-])CC1[N+](=O)[O-] (stereo not given),2.5%
15,CC(=O)NC1C(OC(C)C(=O)NC(C(=O)NC(CCC(=O)NCCCNC2c3ccccc3Nc3cccc([N+](=O)[O-])c32)C(N)=O)C(C)C)C(O)C(CO)OC1(C)OCc1ccccc1 (stereo not given),-25.8%
16,CCSc1n[nH]c(=O)nc1SC,-19.5%
17,CC(C)CCOC(=O)C1C(=O)CC(c2ccccc2)C1c1ccccc1 (stereo not given),6%
18,CCCOC(=O)COc1ccccc1,-11.4%
19,Cn1c(-c2ccc(/C=N/N=C(N)N)cc2)c[n+]2ccccc12,-3.85%
20,CC1(C)CCCCC1/C=C/C(CC(O)(C(F)(F)F)C(F)(F)F)=N\Nc1ccc([N+](=O)[O-])cc1[N+](=O)[O-] (stereo not given),16.1%

row,Compound,growth inhibition
1,CCOC(=O)Nc1ccc(Cl)cc1Cl,-8.75%
2,COC(=O)COc1ccccc1[N+](=O)[O-],5.25%
3,CCCCOB(OCCCC)Oc1c(C(C)(C)C)cccc1C(C)(C)C,-5.65%
4,N#CCCN(CCC#N)c1nc(-c2ccccc2)nc(N(CCC#N)CCC#N)n1,2.75%
5,COC1OC(=O)c2cccc3cccc1c23 (stereo not given),-2.4%
6,CC(O)C(=O)OCCOCCOC(=O)C(C)O (stereo not given),11.8%
7,Cc1ccc(S(=O)(=O)OC(c2ccccc2)C(F)(F)F)cc1 (stereo not given),2.9%
8,COc1cccc(C[n+]2cc([O-])on2)c1,21.1%
9,COc1ccc(-c2cc(-c3ccccc3)c(-c3ccccc3)nn2)cc1CN1CCOCC1,-5.05%
10,CC(C)C[C@H](NC(=O)[C@H](CCc1ccccc1)NC(=O)c1ccc2ccccc2n1)B(O)O,84.7% (active)
11,Cc1ccc(C)c(OC(=O)NC2CCCCC2)c1,0%
12,CC(O)C(O)C(O)C(=O)C=O (stereo not given),-25.4%
13,O=c1[nH]c(Nc2ccccc2)nc2c1ncn2CC(O)CSCCO (stereo not given),10.4%
14,Cc1cc2ccccc2c[n+]1CC(=O)CC([O-])(C(F)(F)F)C(F)(F)F,16.4%
15,O=[N+]([O-])c1ccc(CCCc2ccc([N+](=O)[O-])cc2)cc1,11.6%
16,CCOc1ccc(/C=C(\NC(=O)c2ccccc2)C(=O)Nc2ccccc2)cc1OC,-0.15%
17,O=C(NC1COB(c2cccc([N+](=O)[O-])c2)OC1c1ccc([N+](=O)[O-])cc1)C(Cl)Cl (stereo not given),15.7%
18,c1ccc2c(c1)CCc1cc3cc4c(nc3nc1-2)-c1ccccc1CC4,-1.75%
19,CCOC(=O)c1ccc2c3c(ccc([N+](=O)[O-])c13)CC2,18.5%
20,Brc1ccccc1-c1nnc(-c2cccc3ccccc23)o1,-26.6%
